Measured values: PubChem BioAssay AID1445 (SRMLSC, 2008)
The whole screen tested about 220,000 compounds, of which about 910 (0.41%) were called active. The full list was thinned out, with actives kept by preference. Results with a measured potency or affinity are listed apart. Unmarked numbers belong to inactive results.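 How the source made its calls: active means primary inhibition above the hit cutoff, then over 50% inhibition at one or more dose response concentrations (cut at about 23% in these data, passing the limit was not always enough); inconclusive means conflicting primary data, or primary hits not chosen for dose response; inactive means low primary inhibition, or under 50% at every dose.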

What follows are molecules tested against Aminopeptidase N (Plasmodium falciparum (isolate 3D7)) (UniProt O96935) (assay: malaria alanyl aminopeptidase activity blockers – biochemical, fluorogenic H-Leu-NHMec substrate, 1536-well (AID 1445;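 further: plate controls were DMSO full reaction for no effect and no enzyme background for full effect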)). Conditions: recombinant M1AAP, H-Leu-NHMec fluorogenic kinetic assay; at 30 µM, hits give high values unless noted.
Chain of Aminopeptidase N (Plasmodium falciparum (isolate 3D7)) (O96935 whole entry, looked up): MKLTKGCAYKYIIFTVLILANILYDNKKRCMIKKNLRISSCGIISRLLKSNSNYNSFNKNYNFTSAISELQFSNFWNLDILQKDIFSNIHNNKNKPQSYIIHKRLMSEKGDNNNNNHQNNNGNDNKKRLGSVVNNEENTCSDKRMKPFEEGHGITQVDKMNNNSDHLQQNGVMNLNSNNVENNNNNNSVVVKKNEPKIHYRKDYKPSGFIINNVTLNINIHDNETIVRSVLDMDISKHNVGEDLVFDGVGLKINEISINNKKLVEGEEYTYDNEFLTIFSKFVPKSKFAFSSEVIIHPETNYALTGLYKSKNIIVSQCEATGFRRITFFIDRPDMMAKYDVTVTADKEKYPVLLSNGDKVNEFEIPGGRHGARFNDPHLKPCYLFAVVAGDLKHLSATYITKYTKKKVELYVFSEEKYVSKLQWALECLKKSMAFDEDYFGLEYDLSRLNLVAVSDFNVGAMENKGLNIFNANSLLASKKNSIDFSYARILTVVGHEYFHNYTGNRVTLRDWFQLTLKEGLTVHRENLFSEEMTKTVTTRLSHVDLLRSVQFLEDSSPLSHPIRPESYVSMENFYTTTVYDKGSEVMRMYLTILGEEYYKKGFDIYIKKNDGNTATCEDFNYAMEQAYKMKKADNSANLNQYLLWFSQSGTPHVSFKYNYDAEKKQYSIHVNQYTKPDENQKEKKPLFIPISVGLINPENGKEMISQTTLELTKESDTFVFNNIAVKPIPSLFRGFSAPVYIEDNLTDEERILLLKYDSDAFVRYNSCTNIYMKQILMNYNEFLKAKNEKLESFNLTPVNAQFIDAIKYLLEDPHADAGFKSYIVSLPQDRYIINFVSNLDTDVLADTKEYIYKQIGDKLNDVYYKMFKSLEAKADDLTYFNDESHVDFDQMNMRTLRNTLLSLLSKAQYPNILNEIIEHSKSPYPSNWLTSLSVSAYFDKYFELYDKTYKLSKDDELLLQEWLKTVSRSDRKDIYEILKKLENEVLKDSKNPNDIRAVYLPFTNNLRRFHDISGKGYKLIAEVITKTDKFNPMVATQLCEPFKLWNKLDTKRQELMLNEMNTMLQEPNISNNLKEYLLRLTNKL

| Structure (SMILES) | inhibition |
| --- | --- |
| O=C(NC1CCN(C(=O)NC2CCCCC2)CC1)c1ccco1 | 11.5% |
| COc1cc(NC(=O)c2ccc([N+](=O)[O-])o2)ccc1NC(=O)c1cccs1 | 4.73% |
| COC(=O)CP(=O)(c1ccccc1)c1ccccc1 | 6.71% |
| O=C(Cn1cnc([N+](=O)[O-])n1)N/N=C/c1ccc(O)cc1O | 2.52% |
| CCOC(=O)c1c(NC(=O)c2ccc(-n3cnnn3)cc2)sc2c1CCCC2 | 3.69% |
| CCc1cc(=O)oc2c(CN3CCCC3)c(O)c(Cl)cc12 | 18.3% |
| Cc1nc(-c2cccc(NS(=O)(=O)c3ccc4ccccc4c3)c2)cs1 | 11.2% |
| N#C/C(=C\c1ccc(Cl)cc1)c1nc2ccccc2o1 | 15.7% |
| CN(C)c1ccc(CNn2cnnc2SCc2ccccc2F)cc1 | 3.42% |
| CCOc1cc(/C=N/O)ccc1OS(=O)(=O)c1ccc(C)cc1 | 13.6% |
| O=C(NC1CCN(C(=S)NCCc2ccccc2)CC1)C1CCCCC1 | -6.9% |
| CCS(=O)(=O)C(C)(CCl)C(=O)Nc1ccc(C(=O)OC)cc1 (stereo not given) | 3.92% |
| CCOC(=O)CN(C(=O)CNC(=O)c1ccco1)C(C(=O)NC1CCCCC1)c1cccs1 (stereo not given) | 2.4% |
| CC1=CSC2=NC(=O)/C(=C\c3cccn3-c3ccccc3)C(=N)N12 | 5.41% |
| Cc1c(Cc2ccccc2)c(=O)oc2cc(O)ccc12 | 22.2% |
| O=[N+]([O-])c1ccc(Oc2c(F)c(F)nc(N3CCCC3)c2F)cc1 | 1.61% |
| COC(=O)CN1C(=O)C2(C(C#N)=C(N)Oc3cc(C)oc(=O)c32)c2ccccc21 (stereo not given) | 1.21% |
| CC(=O)N(C(C)=O)N1C(=O)/C(=C/c2ccc(Cl)cc2)SC1=S | 29.5% |
| CC(=NCc1ccncc1)C1=C(O)c2ccccc2C1=O | 23.6% (active) |
| Cn1c(CNc2nc3ccccc3n2C)nc2ccccc21 | -11.6% |
| O=C(O)CCC(=O)N1N=C(c2ccccc2)CC1c1ccc2nccnc2c1 (stereo not given) | 12% |
| COCCCNCCOCCOc1c(OC)cccc1OC | -5.39% |
| CSc1ccccc1C(=O)C1CCCN(C(=O)c2ccc(N3CCOCC3)cc2)C1 (stereo not given) | 0.54% |

| Structure (SMILES) | inhibition |
| --- | --- |
| Cc1cc(C)c(C#N)c(SCC(=O)c2cccs2)n1 | 2.39% |
| O=C(CSc1nnc(-c2ccc(Cl)cc2)n1Cc1ccco1)Nc1ccc2c(c1)OCCO2 | 6.61% |
| O=C(COC(=O)CCSc1ccc(Cl)cc1)NCCc1ccccc1 | -5.52% |
| COCCN(CCOC)Cc1c(O)ccc2c3c(c(=O)oc12)CCC3 | 4.7% |
| Cc1ccc(S(=O)(=O)Nc2ccccc2C(=O)OC(C)C(=O)Nc2ccc3ccccc3c2)cc1[N+](=O)[O-] (stereo not given) | -0.95% |
| CCOC(=O)C1(C(F)(F)F)N=C(C(F)(F)F)Nc2cc(C)c(C)cc21 (stereo not given) | 1.48% |
| CCOc1ccc(CCNC(=O)COC(=O)c2cc(OC)cc(OC)c2)cc1OCC | 6.82% |
| c1ccc2sc(NC3=NCN(CCN4CCOCC4)CN3)nc2c1 | -2.82% |
| C=CCn1c(SCC(=O)NC23CC4CC(CC(C4)C2)C3)nc(O)cc1=O | 24.7% (active) |
| COc1ccccc1NC(=O)C(C)NS(=O)(=O)c1ccc(Cl)cc1 (stereo not given) | 0.77% |
| CCOC(=O)c1c(C)c2c(n1C)CCC/C2=N\O | 5.95% |
| O=C(NCc1ccco1)c1ccc(Br)c(S(=O)(=O)N2CCCCC2)c1 | 3.95% |
| Cc1cc2cc(CN(Cc3ccco3)S(=O)(=O)c3c(C)ccc4nsnc34)c(=O)[nH]c2cc1C | 12.1% |
| CCOCCc1nnc(NC(=O)Cc2ccccc2)s1 | 7.8% |
| Cc1ccccc1NC(=O)N1CCc2ccccc2C1 | 1.94% |
| CC(C)(C)N1C(=O)c2ccccc2NC(=O)N1Cc1ccc(Br)cc1 | 2.07% |
| COC(=O)C1=C(C)N(C)C(=S)NC1c1ccc(OC)cc1OC (stereo not given) | 3.74% |
| Cc1cccc(C)c1OCC(=O)NCc1nnc(SCC(=O)NC2CCCCC2C)n1C (stereo not given) | 24.1% (active) |
| COC(=O)CSC1=C(C#N)C(c2ccc(C(C)C)cc2)CC(=O)N1 (stereo not given) | 23.7% (active) |
| Cc1ccc(N2C(=O)CC(Sc3nc(-c4ccccc4)c4cc(Cl)ccc4n3)C2=O)c(C)c1 (stereo not given) | 8.91% |
| Cc1cccc(Nc2nc(N)nc(CN3CCN(C)CC3)n2)c1 | 9.59% |
| CSc1ccc(Cl)c(C(=O)NC2CCCC2)c1 | 1.66% |
